Sensor-assay potency score (higher = more potent) data for 90 sequences are collected here from the OligoGym collection.

Some targets named below: NPR1; NTRK3; NUP54; ODF3L1; OTP; P2RY6; PARP11; PCSK5; PDE8B; PDGFRB; PDIA5; PDE1C; PGLYRP2; PHF23; PHF20; PHF19; PHF15.
What all share (test): pooled miR-30 sensor sort-seq; sequence = guide strand
What all share (conditions): shRNA
Further: reference of the scale not given here.

For the sequence TTGTAGTTCAGTACAACCCTGA, the sensor-assay potency score (higher = more potent) with NPR1 was 0.392. ATACTCGTCCTTGACACCGAAG gave a sensor-assay potency score (higher = more potent) with NPR1 of -1.26. In the test with NTRK3, TTGATCTCAGTCTTGCTGCAGA yielded a sensor-assay potency score (higher = more potent) of 0.132. With TTCACTAGCAGATTCGCTCCAA, the sensor-assay potency score (higher = more potent) in the test with NTRK3 came out at 0.574. TAACAGATCTGCATCTATGTAA gave a sensor-assay potency score (higher = more potent) in the test with NUP54 of 0.386. The sequence TAGCAGGGAGCAGCTCGGCTGA had a sensor-assay potency score (higher = more potent) with ODF3L1 of -1.48. On the same count and under the same terms, for ACATCCTCCTTGTAGAACCAGT the value was -1.04. TTATCTACACAAAACATCCTAT displayed a sensor-assay potency score (higher = more potent) with OTP of -0.185. In the test with P2RY6, TTTAGGGTGTACACGGCCGTGC displayed a sensor-assay potency score (higher = more potent) of -0.557. Regarding TTTCTGTAGGAGCTCATGTGGT, in the test with P2RY6, the sensor-assay potency score (higher = more potent) is -1.02. Sequence TTGCGATCCATCGTCTTCCCAA gave a sensor-assay potency score (higher = more potent) with PARP11 of -0.797.

As for TTTTGCTTCAACCATGTCCGTG, the sensor-assay potency score (higher = more potent) with PCSK5 was -0.77.

In turn, TTAGTAAACACATACTCGTTTC gave a sensor-assay potency score (higher = more potent) in the test with PDE8B of -0.767. TTCATCTTTGGTACCCAGCTGA returned a sensor-assay potency score (higher = more potent) with PDE8B of -0.0849.

In the test with PDGFRB, TTGGTCAGTGTGAGCACGCTGG registered a sensor-assay potency score (higher = more potent) of -0.355. For the sequence TCAACTTTCATCTTCTTGCACA, in the test with PDIA5, the sensor-assay potency score (higher = more potent) is -0.596. As for TAAACACATACTCGTTTCCTGA, in the test with PDE8B, the sensor-assay potency score (higher = more potent) is -0.83. In the test with PDE8B, TATATTTATAACCTTTGTGATG gave a sensor-assay potency score (higher = more potent) of -1.47. As for TTTTGTGCTTGCTGTATCCCAC, the sensor-assay potency score (higher = more potent) in the test with PDE1C is -0.201. The sequence TTAAAAACTCACATACTCCAAA displayed a sensor-assay potency score (higher = more potent) with PDE8B of -0.433. Turning to TAGTCTTTCATGGTCTCCCTCC, the sensor-assay potency score (higher = more potent) with PDIA5 was -0.586. TTGATCAAAGTTGCTCGGCAGG had a sensor-assay potency score (higher = more potent) with PDGFRB of -0.679.

The sequence TAGAACATGACCAAGGTGTGTT displayed a sensor-assay potency score (higher = more potent) in the test with PDIA5 of 0.669.

ATCGCTCTGACTATCTTCCTTT showed a sensor-assay potency score (higher = more potent) with PDE8B of -0.16. As to TTGAGTAAAAATCTCACGTTGT, the sensor-assay potency score (higher = more potent) with PDE1C was 0.531. TTGACGGCCACTTTCATCGTGG: the sensor-assay potency score (higher = more potent) with PDGFRB is -0.193. In the test with PDGFRB, AAAGTCACAGATCTTGACCAGC registered a sensor-assay potency score (higher = more potent) of -0.788.

Regarding TTCTTCTTCAGGGTCTCCCGGA, in the test with PDIA5, the sensor-assay potency score (higher = more potent) is -0.62. In turn, TCAACCTTTTTGTCCTTCGGGC yielded a sensor-assay potency score (higher = more potent) with PDIA5 of -0.306. TACAATAATTTCATGATGCTTA registered a sensor-assay potency score (higher = more potent) with PDE8B of -0.231. Regarding TCTTAGTAAACACATACTCGTT, in the test with PDE8B, the sensor-assay potency score (higher = more potent) was -0.91.

In the test with PDGFRB, TAACAGGAGAGACAGCAACAGC gave a sensor-assay potency score (higher = more potent) of -1.23.

The sequence TACTTTTCTGCGAACTTCCCAT had a sensor-assay potency score (higher = more potent) in the test with PDIA5 of -0.283. TTGCTGTAGAGCTCCGCGCTGG returned a sensor-assay potency score (higher = more potent) in the test with PDGFRB of -0.717. For the sequence TTTGATGGCATTGTAGAACTGC, the sensor-assay potency score (higher = more potent) with PDGFRB came to 0.772. In the case of TTTGAAGTCACCATTCTGTTGC, the sensor-assay potency score (higher = more potent) in the test with PDE1C was 0.443. Take AATTGTTTGACCAAAGACCGTA: in the test with PDE1C, the sensor-assay potency score (higher = more potent) was found to be 0.319. As to TGAACGATGCTCTTGAACCGGG, the sensor-assay potency score (higher = more potent) with PDE1C is -0.343.

As to TAGCAAGCAATTATGCTGCTAT, the sensor-assay potency score (higher = more potent) in the test with PDE8B was 0.445. On to TAATTCAACCTTTTTGTCCTTC, for which the sensor-assay potency score (higher = more potent) with PDIA5 turned out to be 0.526. With ATTCTCTCCACAAATATCCCAG, the sensor-assay potency score (higher = more potent) with PDE1C was -0.723. For ATTGATTATATTTATAACCTTT, the sensor-assay potency score (higher = more potent) with PDE8B was -0.571. In the test with PDGFRB, TCAGCTCTGACACATACCGGGT yielded a sensor-assay potency score (higher = more potent) of -1.42. In turn, AATCTCTAGAACTCTGTCCAAG displayed a sensor-assay potency score (higher = more potent) with PDE8B of -1.58. For TAGTCCACCGACTCGTCCTTGC, the sensor-assay potency score (higher = more potent) with PDGFRB was -0.654. Regarding TAAGATCTACCACTGAAGCTTC, the sensor-assay potency score (higher = more potent) with PDE1C is -0.318. Regarding TTGCATTCACAGTCGCTGCCTT, in the test with PDE8B, the sensor-assay potency score (higher = more potent) is -0.0743. In the test with PDGFRB, TAGCACTGGAGACTCGTTGATC yielded a sensor-assay potency score (higher = more potent) of -0.385. Sequence TACTGGAACAAGAACCGTCCTT displayed a sensor-assay potency score (higher = more potent) in the test with PDIA5 of 0.0118. In the test with PDE1C, TTTGAGTAAAAATCTCACGTTG gave a sensor-assay potency score (higher = more potent) of -0.294. In the case of TCTTTTTGTAACCTTCGCCCAA, the sensor-assay potency score (higher = more potent) in the test with PDGFRB was -0.683. In turn, TTTTCCTCTGCTTCCTTCTTGG showed a sensor-assay potency score (higher = more potent) with PDE1C of -0.143.

TTGGACATCTGGACAGCCTTTT came in with a sensor-assay potency score (higher = more potent) with PGLYRP2 of -0.831. Take TTAACAGAGATGCCTTGGGGTC: the sensor-assay potency score (higher = more potent) with PGLYRP2 is -1.41.

As to TATGCCAAAACAAAACTGCAGA, the sensor-assay potency score (higher = more potent) with PHF23 is -0.479. The same measure, in the same setting: as for TTCTTGCTCTTCTTGATTCGAG, the figure is -0.558. In the test with PHF20, TTTGTTACTTCCACAGTCGAAA showed a sensor-assay potency score (higher = more potent) of -0.866. On the same count and under the same terms, for TTGTGTGAGGACCCACACCTGG the value was -1.15. TTTGAAGTTGTTCTTGACCTTC registered a sensor-assay potency score (higher = more potent) in the test with PHF19 of -0.341. On the same count and under the same terms, for TAGTTGGTGATAGATGACTTGA the value was -1.21. The same measure, in the same setting: for TTGAATTTCATCCAGCGTGAAG the value was -1.1. In turn, TAAACTTATGGTCTAGGTCGAC gave a sensor-assay potency score (higher = more potent) in the test with PHF20 of -0.7. TTCTTAATCTTAGCACAGGAGA displayed a sensor-assay potency score (higher = more potent) in the test with PHF23 of -1.04.

In turn, TTAACTTCCGCTTCTTGCTCTT returned a sensor-assay potency score (higher = more potent) with PHF23 of 0.475.

TTGACAGTCTGAACTACTCCAT returned a sensor-assay potency score (higher = more potent) with PHF20 of -0.0489. Consider TACATCTGAGTCGCTCATCTCC, for which the sensor-assay potency score (higher = more potent) with PHF15 was -0.519.

In the case of TTCCTTGTCTTCCTTCTCGTTC, the sensor-assay potency score (higher = more potent) with PHF20 is -0.88.

TTGTCTGGAGTCGTCCGTGAAC came in with a sensor-assay potency score (higher = more potent) with PHF15 of -1.11.

Sequence TTCTTGATCTCCTTGCCGCAGA showed a sensor-assay potency score (higher = more potent) with PHF19 of -0.66. The sequence TTAATGGGACTTCACATCCTTT registered a sensor-assay potency score (higher = more potent) with PHF20 of -1.47. As to TTGAATTTACAACTGTCTCCAA, the sensor-assay potency score (higher = more potent) with PHF20 came to 0.401. TTGCTTAGAGCTGCTGACCCTC came in with a sensor-assay potency score (higher = more potent) in the test with PHF19 of -1.03.

Consider TAATATAGTCCGCATTTCCAGG, for which, in the test with PHF15, the sensor-assay potency score (higher = more potent) was -1.26. In the test with PHF23, TTCAGAGTCTGTATCACTGGGG had a sensor-assay potency score (higher = more potent) of 0.423. In turn, TTTTCTTCTATAAACTCGCCTT registered a sensor-assay potency score (higher = more potent) with PHF19 of -0.149. In the case of TTGAACTTGACCTCATCGTTGT, the sensor-assay potency score (higher = more potent) with PHF15 was 0.744.

In the test with PHF15, TTGTCTGCTAATATAGTCCGCA showed a sensor-assay potency score (higher = more potent) of 0.0345.

The sequence TACCATGATGTCCTCGTCCATG came in with a sensor-assay potency score (higher = more potent) with PHF23 of -1.2. Sequence TTCTCAATGGAGTCCATCCTGT yielded a sensor-assay potency score (higher = more potent) with PHF20 of -0.423. In the test with PHF19, TTTTATAACTGTTCAGAGCGTT gave a sensor-assay potency score (higher = more potent) of 0.145. On to TTTATAACTGTTCAGAGCGTTG, for which the sensor-assay potency score (higher = more potent) with PHF19 was -1.51. The sequence TTTTATAGACAACTGTCCCATT yielded a sensor-assay potency score (higher = more potent) with PHF23 of -0.805.

TTTAACTTCCGCTTCTTGCTCT: the sensor-assay potency score (higher = more potent) with PHF23 came out at 0.601. Sequence TAAACTTTGAATTTCATCCAGC returned a sensor-assay potency score (higher = more potent) in the test with PHF19 of 0.174. For TGACAGTCTGAACTACTCCATC, the sensor-assay potency score (higher = more potent) with PHF20 was -1.04. Consider ATCTCGTCCAAGTCATAGCGGC, for which, in the test with PHF15, the sensor-assay potency score (higher = more potent) was -1.39. TTAACTTTCCTTCTTTATCAGG showed a sensor-assay potency score (higher = more potent) with PHF20 of -0.815. As to TGAATCTTTTTGAAGGTGCAGA, in the test with PHF19, the sensor-assay potency score (higher = more potent) is 0.0337. TTTTAAACAGTCCACAACTTTG yielded a sensor-assay potency score (higher = more potent) with PHF20 of -1.74. The sequence TAACATTGCAGCATCCGCAGGT had a sensor-assay potency score (higher = more potent) in the test with PHF19 of 0.519.
